Experimental data taken from the supplement of paper PMC10681739.
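Note: Full-length recombinant human ETS1 or RUNX1 bound to double-stranded 36-bp genomic probes on microarrays, detected by protein-specific primary antibody and Alexa488 secondary, spot fluorescence as median of four replicate spots.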

These sequences were tested against RUNX1 (UniProt Q01196) (assay: RUNX1 binding intensity (PBM fluorescence) in presence of ETS1, normalised to RUNX1-only experiment (arbitrary fluorescence units); higher = stronger binding). Conditions: RUNX1 concentration 2 nM; ETS1 concentration 25 nM.
Chain of RUNX1 (Q01196 whole entry): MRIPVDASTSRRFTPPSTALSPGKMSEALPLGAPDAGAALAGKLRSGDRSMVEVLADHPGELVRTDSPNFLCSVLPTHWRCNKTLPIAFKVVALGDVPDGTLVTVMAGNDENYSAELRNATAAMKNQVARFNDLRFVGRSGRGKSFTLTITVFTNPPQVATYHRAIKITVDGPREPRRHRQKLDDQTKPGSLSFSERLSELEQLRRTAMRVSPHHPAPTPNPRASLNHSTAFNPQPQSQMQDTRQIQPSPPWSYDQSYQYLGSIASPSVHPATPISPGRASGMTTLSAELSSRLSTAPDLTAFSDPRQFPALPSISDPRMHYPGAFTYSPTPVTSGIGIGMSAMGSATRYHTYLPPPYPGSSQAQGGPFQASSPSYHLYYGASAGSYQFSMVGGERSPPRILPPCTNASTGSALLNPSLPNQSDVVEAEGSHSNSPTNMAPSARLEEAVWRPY
Method: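 Cooperative gcPBM on 36-bp genomic probes with neighbouring ETS1 and RUNX1 sites. Recombinant human RUNX1 (2 nM) was incubated alone or with ETS1 (25 nM) and detected with anti-RUNX1 antibody plus Alexa488 secondary. Values are medians over 4 replicate spots; the RUNX1+ETS1 data were normalised to the RUNX1-only data. The probes sit in constant array flanks that are not printed.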
CCGGCAGGAAGTTAGCATGGGCGGACCACACGGGGG was tested, and the RUNX1 binding intensity was 1590.
TGCCTCACCTCACATCCGTTTGTGGCTGCCGAGTGC was tested, and the RUNX1 binding intensity was 1880.
Sequence CGGTTCCGGCGCCTGAAGTTTTAGCTGCGGTGGCGG has an RUNX1 binding intensity of 1720.
GTGGGGCGGGCTTCCGGCGCTCCCACCGCGAGCCGA showed an RUNX1 binding intensity of 1500.
TGTCTTCAGGAAGTGTAGCAGGTGTTGAGGTCAAGC showed an RUNX1 binding intensity of 914.
For CTGCTTCCGGCCCCGGGGTTCGCTACCCCACAATCC, the RUNX1 binding intensity was 2530.
Sequence TTTAGACACCGCTTCCTGCCACAAGCCCAAGACTTA has an RUNX1 binding intensity of 3470.
CCCGTTCTCCGGAAGTGCGCGGGTTGGAGCTGAAGC showed an RUNX1 binding intensity of 1600.
TCCAGTGCCGCCGCCGGAAAACCGCAGCGGCGGCGG showed an RUNX1 binding intensity of 10200.
GCGCAAGGATCCGGTTTGTTGTGGTGTGGGGAGGGG gave an RUNX1 binding intensity of 1070.
AAAATTAAAGCAGGAAGTAATCAACCACATCAAATG gave an RUNX1 binding intensity of 1610.
With TCGGAGACGGCGAAAGGAAACCGCAAGGAGGCCACC the RUNX1 binding intensity was 9290.
CTTTCGGGGGCGGAAGTTGCGGTGCATTGTAGGTTC gave an RUNX1 binding intensity of 2800.
In the case of GGCTCGGCAAACATCCGGCTCCGCGGTGGAACGGGA, the RUNX1 binding intensity is reported as 1580.
Sequence CAGCACGCAGGAAGCACATGTGGTGGGGCTCTTCCA has an RUNX1 binding intensity of 1030.
TCTCTTCCTGTGATGGAAATACATTGAGGTTTGCGA showed an RUNX1 binding intensity of 1740.
Sequence GGGTCCTTCCGGGTTTTGTGTCGAATCTGCGGCGGC has an RUNX1 binding intensity of 1720.
GTAAATAAAGAGGAAGTCCCTATGCGGGGGATGGGG was tested, and the RUNX1 binding intensity was 884.
GGTTGTAAGTTCACAGGATGTGGTGTGTCCCTGTGG showed an RUNX1 binding intensity of 1400.
For CTTCACTATGCATCCTGTACTGCAACCACACCAAAC, the RUNX1 binding intensity was 1910.
For TGCGAGCACCCGGAAGCCGCTTGCGGGCTCCCGGAG, the RUNX1 binding intensity was 999.
